In the library only some 7% were active in any assay of this set; here they are far more common.
a7 integrin act – activates integrin-mediated alleviation for muscular dystrophy. alpha7betagal myoblasts, beta-gal FDG fluorescence, 48 h. actives 0.064% (n = 350,000). Potency, µM (highest dose often 38.3 µM), hits mostly activators; note: nearly all actives have a fitted effect of over 60% in size
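Alpha7betagal+/- myoblasts (passage 13) were plated 16-24 hr, then exposed to compounds (1:260 dilution of DMSO stock) for 48 hours at 37C. After MPER lysis, β-galactosidase reporter activity was read as FDG fluorescence (ex 480/em 540) after 30 minutes.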
D3 antag – D3 dopamine receptor (human) antagonism; P35462; D3R cells, DiscoveRx beta-arrestin luminescence, antagonist mode; hits give low values; max response, negative = inhibition, %; actives 2.5% (n = 360,000); in the data active = max response below about -50%; inconclusive = no clear call, values can overlap the other calls
Target sequence (P35462 whole entry, looked up): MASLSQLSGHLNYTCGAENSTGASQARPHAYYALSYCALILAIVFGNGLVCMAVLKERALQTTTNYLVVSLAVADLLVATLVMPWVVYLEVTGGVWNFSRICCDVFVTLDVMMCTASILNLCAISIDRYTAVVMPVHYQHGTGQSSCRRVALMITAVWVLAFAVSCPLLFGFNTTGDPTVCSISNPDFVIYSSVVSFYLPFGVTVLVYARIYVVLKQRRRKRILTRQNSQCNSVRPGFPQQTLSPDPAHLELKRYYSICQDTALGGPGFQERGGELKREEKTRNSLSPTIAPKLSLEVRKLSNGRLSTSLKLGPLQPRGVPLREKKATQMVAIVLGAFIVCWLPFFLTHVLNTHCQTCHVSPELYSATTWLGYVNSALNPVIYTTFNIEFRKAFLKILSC
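Cells plated overnight at 1500 cells/well, then exposed to library compounds with dopamine controls for 90 minutes at 37 degrees C. DiscoveRx reagent added for 30–60 minutes at room temperature; luminescence read, quantitative HTS format.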
D3 ag – agonists of human D3 dopamine receptor. P35462. D3R DiscoveRx beta-arrestin cells, luminescence, 90 min. max activation, %. actives 0.58% (n = 410,000). AID 652048; in the data active = max activation above about 30%
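Agonist mode: compounds and dopamine controls were applied to plated cells for 90 min at 37 degrees C after an overnight attachment at 1500 cells/well. Luminescent read-out followed 30 - 60 minutes at room temperature with DiscoveRx detection reagent.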
ATXN2 expr inh – inhibitors of ATXN2 expression; HEK-293 ATXN2-luciferase reporter, luminescence, 24 h; Potency, µM (doses to about 57 µM), hits mostly inhibitors; actives 0.72% (n = 360,000); AID 1745845; note: nearly all actives have a fitted effect of over 55% in size
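qHTS (up to 57 uM final) was run with 24 h compound exposure of reporter cells at 37 °C. Each well was multiplexed: SteadyGlo luminescence measured ATXN2-luciferase expression after a fluorogenic Gly-Phe-AFC viability readout (25 uM final).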
IL1B secr inh – inflammasome signaling inhibition, IL-1 beta readout | THP-1 LPS/ATP IL-1B secretion, AlphaLISA, 16 h; hits give low values | activity change, % at 57.5 µM | actives 4.7% (n = 360,000) | AID 743279; in the data active = activity change below about -50%; inconclusive = mostly about -30% to -49%
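Secreted IL-1B measured by AlphaLISA bead assay after 16 h compound exposure of THP-1 cells; compounds (final up to 57.5 uM) added 1 h before LPS (250 ng/mL) and ATP (1.25 mM) stimulation; lower signal means less secretion.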
ATXN viability – reduces viability in counter-screen for ATXN expression inhibitors | S2 cells (HEK-293 line with an ATXN2-luciferase reporter) viability, CellTiter-Fluor protease fluorescence, 24 h | actives 0.49% (n = 400,000) | AID 651635 | Potency, µM (top dose mostly 56.7 µM), hits mostly cytotoxic; note: nearly all actives have a fitted effect of over 40% in size
Hits are given with their value; - = inactive; ? = inconclusive; . = no result shown; ! = not confirmed by another sample; [ ] = dose if it differs, or a comment. Unless noted, calls come from the whole dose curve; as a rule, active = well fitted curve in the direction sought with a large enough effect; inconclusive = small, poorly fitted or top-dose-only effect, or another doubt; inactive = no such curve, though single readings can be large; an effect the other way counts as inactive or inconclusive.

SMILES	a7 integrin act	D3 antag	D3 ag	ATXN2 expr inh	IL1B secr inh	ATXN viability
COc1ccccc1-c1nnc(NC(=O)CCS(=O)(=O)c2ccccc2)o1	-	?	-	-	-81.2	-
CS(=O)(=O)Nc1cccc(C2=NN(C(=O)c3ccco3)C(c3cccs3)C2)c1 (stereo not drawn)	-	-	-	-	-	?
CN(Cc1ccc(F)cc1)C(=O)c1cccc(S(=O)(=O)N2CCN(c3ccccc3)CC2)c1	-	-	-	-	-	-
Cc1cc(C)cc(C(=O)NC(CC(N)=O)c2ccc(N3CCC(Br)CC3)c([N+](=O)[O-])c2)c1 (stereo not drawn)	-	-	32	-	-	-
O=S(=O)(c1ccc(Cl)cc1)N1CCCC(c2nc(-c3ccc(F)cc3)no2)C1 (stereo not drawn)	-	-	-	-	-	-
O=C1CC2(CCN(C(=O)COc3ccc(Cl)cc3)CC2)Oc2ccccc21	-	-	-	-	-55	-
CN(C)CCNc1ncnc2c1sc1nc(-c3ccccc3)c3c(c12)CCCC3	-	-	-	31.6µM	-75.8	.
COc1ccc(C(CCNCc2ccc(OC(C)C)cc2)C(C)C)cc1 (stereo not drawn)	-	-	-	?	.	?
CCOc1ccc(-n2c(N)c(C(=O)NCc3ccco3)c3nc4ccccc4nc32)cc1	-	-79	-	?	-96	-
CC(C)c1nc(CN(C)C(=O)N[C@H](C(=O)N[C@@H](Cc2ccccc2)C[C@H](O)[C@H](Cc2ccccc2)NC(=O)OCc2cncs2)C(C)C)cs1	.	.	-	27µM!	.	?
CCN(CC)C(=O)C1CCCN(Cc2ccc(OC)c(C)c2C)C1 (stereo not drawn)	-	-	-	-	-	-
O=C(NN1C(=O)/C(=C/c2ccc(O)c(O)c2)SC1=S)c1ccccc1	-	-63	-	-	-	?
COc1ccccc1C(=O)NC1(C(F)(F)F)NC(=O)N(CCc2ccccc2)C1=O (stereo not drawn)	.	.	-	-	.	-
O=C(OCc1nc2ccccc2[n+]([O-])c1C(=O)c1ccccc1)c1cccnc1	-	-55	-	-	-	?
Cc1ccc(CNC(=O)CSc2nnc(CNC(=O)c3ccccc3)o2)cc1	-	-	-	-	-73.2	-
COc1ccc(Cl)cc1NC(=O)CCS(=O)(=O)c1ccc(C)cc1	-	-	-	-	-	-
O=C(CCc1ccccc1)NC(c1cccs1)c1cc(Cl)c2cccnc2c1O (stereo not drawn)	-	-	-	13.4µM	-	.
O=S(=O)(c1ccccc1)N1CCN(Cc2cccc(Br)c2)CC1	-	?	-	-	-	-
CN(CCN1CCOCC1)Cc1nc(-c2cccs2)no1	-	-	-	-	-	-
Cc1nn(CC(=O)NCCc2ccccc2)c(C)c1[N+](=O)[O-]	-	-	-	-	-	-
Cc1[nH]n(-c2ccccc2)c(=O)c1/C=N/O	-	-	-	-	-	-
Cc1ccc(C(OCC(O)CNC(C)c2ccccc2)c2ccccc2)cc1 (stereo not drawn)	-	-	-	?	-107	?
NC(=O)c1ccc(N=Cc2ccc([N+](=O)[O-])s2)cc1	-	-	-	?	-108	?
COc1cc(C(=O)N/N=C/c2sccc2C)cc(OC)c1OC	-	-	-	-	-	?
Cc1onc(-c2c(F)cccc2Cl)c1C(=O)O/N=C(\N)c1ccc([N+](=O)[O-])o1	-	-	33.2	-	.	-
SMILES	a7 integrin act	D3 antag	D3 ag	ATXN2 expr inh	IL1B secr inh	ATXN viability
Cc1ccc2[nH]c(C)cc(=S)c2c1	-	-	-	-	-69	-
CCOc1ccc2nc(NCCCNS(=O)(=O)c3ccc(C)cc3)c(C#N)cc2c1	-[7.66 µM]	-	-	-	-	.
COc1ccc(Cl)cc1-n1c(=S)sc2c(=O)[nH]c(SCC(=O)NCC3CCCO3)nc21 (stereo not drawn)	-	-58.3	-	-	-	-
CN(Cc1ccccc1F)C(=O)c1ccccc1Sc1ccccc1C#N	-	-	-	-	-66.1	-
COc1ccccc1CNC(=O)[C@H](C)NC(=O)C1CCN(C(=O)[C@@H](N)C(C)C)CC1	-	-	38	-	-	-
CCC(=O)NC(c1cccs1)c1cc(Cl)c2ccccc2c1O (stereo not drawn)	.	.	.	-	.	-
COc1ccc(C(CC(=O)O)c2ccc3c(c2)OCO3)cc1 (stereo not drawn)	-	?	-	-	-	-
CC1(C(=O)OCC(=O)Nc2ccc(C(N)=O)cc2)CC1(Cl)Cl (stereo not drawn)	-	-	-	.	-	-
CN(CC(=O)Nc1ccc(Cl)c(C(F)(F)F)c1)C(=O)C1CCN(C(=O)c2ccc(Cl)cc2)CC1	-	-	-	.	?	?
O=C(CCN1CCN(c2ccc(Cl)cc2)CC1)Nc1nccs1	-	-66	-	-	-	-
CCc1ccc(C(=O)c2cn(CC(=O)Nc3ccc(Cl)cc3)c3cc4c(cc3c2=O)OCO4)cc1	.	.	-	-	.	-
CCN(CC)C(=O)CSC(Nc1ccc(F)cc1)=C(C#N)C#N	-	-	-	-	-	-
O=C(c1cc(COc2ccc(F)cc2F)on1)N1CCCC(c2ccccc2)C1 (stereo not drawn)	?	-	-	-	?	-
COc1ccccc1N1CCN(CC(O)COc2ccc(C)c(C)c2)CC1 (stereo not drawn)	-	-101	-	-	-	-
COc1ccc(-c2ccc(N)cn2)cn1	-	-	-	-	-	-
COCCNC(=S)N/N=C(\C)c1ccc2cc(OC)ccc2c1	-	-	-	-	-88	-
CC1CCN(CCCNS(=O)(=O)c2ccc3c(c2)CCN3C(=O)C2CC2)CC1	-	-	-	.	-	-
O=C(CNC(=O)c1cccs1)OCC(=O)c1ccc([N+](=O)[O-])cc1	-	-	-	-[11.3 µM]	-88.7	-
COC(=O)C1=C(C)N(Cc2ccccc2)C(=NCCc2cccnc2)N[C@H]1c1ccc(Br)cc1	-	-	-	31.6µM	-	?
COc1cc(C(=O)NC(C)c2cccc3ccccc23)cc(OC)c1OC (stereo not drawn)	-	-	-	-	-56.7	-
CC1CC(C)CN(C(=O)c2ccc3ccccc3c2)C1 (stereo not drawn)	-	-	-	-	-51	-
Cn1sccc1=O	.	-71	-	-	-53	-
CCOc1ccc(C(=O)NCC(c2ccc3c(c2)OCO3)N2CCN(c3ccc(F)cc3)CC2)cc1 (stereo not drawn)	.	.	-	-	.	-
COc1cccc(OC)c1OCC(C)CNCC1CCCO1 (stereo not drawn)	-	-67	-	-	-	-
COc1cccc(NC(=S)N(CCCN2CCCC(C)C2)Cc2cccs2)c1 (stereo not drawn)	-	-80.2	-	-	-	-

Source: PubChem BioAssay (National Center for Advancing Translational Sciences (NCATS))
